# PubChem BioAssay (NCI)
# Where “and” joins values, the source holds several entries; their conditions need not be identical. Identical values can stand only once. About 83,000 compounds went through this panel and 20% of them were active in at least one assay; those are over-represented in the sample as a whole.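 Cell lines were cultured in 96-well plates, exposed to a single compound concentration, and assessed for percent growth 48 hours later.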 Calls of active or inactive are those of the source. How the source made its calls: active means growth percent below 10; inactive means the rest.
# System: MCF7 breast
# Assay: NCI-60 one-dose screen, 48 h (100 = growth as untreated, 0 = no growth, -100 = all killed)
# Conditions: 10 µM unless noted
row,Compound,growth
1,CC#CC#C/C=C1\C=CC2(OC=CC2OC(C)=O)O1 (centres undefined),-91.4% [100 µM] (active) and -48.8% [100 µM] (active)
2,N#CC1C(=O)N(c2ccccc2)NC12OC(=O)c1ccncc12 (centres undefined),85.8% [20 µM] (inactive) and 87.1% [20 µM] (inactive)
3,CC(=O)c1cc2c(s1)C(=O)c1sccc1C2=O,-67.2% [100 µM] (active) and -100% [100 µM] (active)
4,CCOC(=O)/C(C#N)=C(/NNc1ccccc1)c1ccncc1C(=O)O,28.2% [100 µM] (inactive) and 39.1% [100 µM] (inactive)
5,CC(C)C1OC23CCCCC2C(C#N)(C#N)C1(C#N)C(=N)O3 (centres undefined),-20.4% [100 µM] (active)
6,CC(=O)OC(=C(C#N)C#N)c1nccnc1C(C)=O,106% [20 µM] (inactive) and 75.4% [20 µM] (inactive)
7,CCOc1cc2c(cc1O)C(=O)C[C@@H]1[C@@H]2CC[C@]2(C)[C@@H](O)CC[C@@H]12,4.23% [100 µM] (active) and -100% [100 µM] (active)
8,C/C(Cl)=N/OC(=O)Nc1ccc(S(N)(=O)=O)c(C)c1,-72.4% [100 µM] (active) and -89.8% [100 µM] (active)
9,N#C/C(=C\c1ccccc1)C(=O)Nc1nnc(-c2ccccc2)o1,33.4% [100 µM] (inactive) and 3.23% [100 µM] (active)
